# Experimental data as given in PubChem BioAssay AID504832 (National Center for Advancing Translational Sciences (NCATS), 2011).
# Hit rate of the full screen: of about 310,000 compounds, about 18,000 (5.8%) were called active. Another 22% or so got no clear call; they are omitted. This excerpt belongs to a sample that is enriched for actives. Unmarked numbers belong to inactive results. The call rests on the fitted dose curve; in most records, active means well fitted inhibition curve with a large enough effect; inconclusive means small, poorly fitted or top-dose-only effect, or another doubt; inactive means no such curve, though single readings can be large or run the other way.
# Assay: Primary qHTS for delayed death inhibitors of the malarial parasite plastid, 48 hour incubation
# Details: P. falciparum luciferase growth in erythrocytes; series mostly up to 28.7 µM; activity change, negative = inhibition: at the top concentration
# Outline: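 A one-generation exposure of luciferase-tagged malaria parasites in RPMI 1640/Albumax erythrocyte culture, 37 C and 5% CO2. Inhibition is inferred from decreased luminescence after adding detection reagent.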
# On the % scale 0 is the no-effect control and ±100 the full control effect; potency means the concentration at half of the fitted maximal effect.
Compound,"activity change, negative = inhibition [%]",Potency
Cc1ccc2occ(/C=N/NC(=O)c3ccccc3C)c(=O)c2c1,33.4,
O=C1CCCC2=C1C(c1cccs1)CC(=O)N2c1ccc(F)cc1 (configuration not stated),-13.5,
COc1ccc2cc(C(=O)C3CCCN(C(=O)c4sc(C)nc4C)C3)ccc2c1 (configuration not stated),-15.4,
CNc1nc(Nc2ccc(C)c(Cl)c2)nc(N)c1[N+](=O)[O-],200,
Cc1ccc(S(=O)(=O)N(C)CC(=O)NCCc2c[nH]c3ccccc23)cc1,0,
CC(=O)Nc1cccc(-c2csc(Nc3cccc(C)n3)n2)c1,286,
COc1ccc(Cc2nc(-c3ccccn3)no2)cc1OC,54.6,
COc1cccc(-n2cc3c(c2-c2ccccc2)c(=O)n(C)c(=O)n3C)c1,,5.22 µM (active)
O=C(O)c1ccccc1-c1ccccc1C(=O)NCc1cccnc1,4.09,
Cc1sc2ncn(CC(=O)NCCN(C)C)c(=O)c2c1S(=O)(=O)N1CCC(C)CC1,4.82,
CC(=O)Nc1cccc(NC(=O)c2ccc3c(c2)CCN3S(C)(=O)=O)c1,11.6,
Cc1ccccc1-n1c(SCC(=O)Nc2cccc3ccccc23)nc(O)cc1=O,,13.1 µM (active)
Cc1ccc(NC(=O)CN(C)C(=O)c2ccc(Br)o2)cc1,4.06,
O=C(Cc1ccc(Cl)cc1)NC(=S)Nc1ccccc1O,7.57,
COCCNC(=O)c1ccc(N2CCC3(CC2)OCCO3)c([N+](=O)[O-])c1,14.9,
COCCn1c(SCC(=O)Nc2ccc3c(c2)CCC3)nc2ccccc2c1=O,-17.9,
COC(=O)c1ccc(C23CC4(C2)[C@H](CN(Cc2cccnc2)[C@@H]4c2ccccc2)C3c2ccc(Cl)nc2)cc1 (some centres not stated),,10.4 µM (active)
O=C(NCc1cccnc1)c1cn(-c2ccccc2)nc1-c1cccs1,23.1,
O=C(Nc1ccc(Br)cn1)c1ccc([N+](=O)[O-])o1,-37.6,
Cc1cc(OC(=O)c2ccc(OC(C)C)cc2)c([N+](=O)[O-])c(=O)[nH]1,-10.1,
CCN(C(=O)CN1C(=O)/C(=C/c2ccc(F)cc2)SC1=S)C1CCS(=O)(=O)C1 (configuration not stated),3.15,
CC(Nc1nc(N2CCCC2)nc2ccccc12)c1ccccc1 (configuration not stated),,3.7 µM (active)
COc1ccc(OC)c(/C(C)=N\NC(=O)c2cc3cc(Cl)ccc3n2C)c1,-1.37,
O=C(CSc1nc2ccccc2c(=O)[nH]1)Nc1nc(-c2ccc(Br)cc2)cs1,4.63,
CC(C)N(Cc1nnc(-c2ccc(Cl)cc2)o1)C(=O)C1=COCCO1,-5.65,
Cc1c(Cl)c([N+](=O)[O-])nn1CC(=O)NCCCN1CCOCC1,24,

Compound,"activity change, negative = inhibition [%]",Potency
CCCCCN(C(=O)CCC(=O)OCC(=O)NCc1ccc(OC)cc1)c1c(N)n(CCCC)c(=O)[nH]c1=O,11.3,
CCOC(=O)N1CCN(CCC(=O)Nc2ccccc2)CC1,-15.3,
CC(C)(C)c1ccc(/C=C2\Oc3c(ccc(O)c3CN3CCN(CCO)CC3)C2=O)cc1,,10.4 µM (active)
CCOC(=O)c1sc(NC(=O)CSc2nc3c(c(=O)n2-c2ccccc2)SCC3)c(C(=O)OCC)c1C,,1.65 µM (active)
Cc1cccc(-c2nnc(SCC(=O)O)n2Cc2ccccc2)c1,9.98,
COCCNC(=S)N(Cc1cccnc1)Cc1ccc(OC)c(OC)c1,-3.14,
CN1CCc2nc(SC(C(=O)O)c3ccccc3)c(C#N)c(-c3cccs3)c2C1 (configuration not stated),-13.9,
Cc1ccsc1C(=O)NCCc1ccco1,314,
COc1cccc(C(=O)Nc2cccnc2)c1OC,18.7,
O=C(CSc1nnnn1-c1ccc(O)cc1)c1ccc(F)cc1,31.6,
CSCCC(NC(=O)c1ccccc1)C(=O)N1CCCCCCC1 (configuration not stated),-5.02,
COc1ccc(CCNC(=S)N2CCN(S(=O)(=O)c3ccc(F)cc3)CC2)cc1,,2.62 µM (active)
COc1ccc(-c2cc(C(=O)N(C)CC(=O)Nc3ccccc3Cl)c3ccccc3n2)cc1OC,,13.1 µM (active)
COc1cc(NC(=O)C2CC(c3ccccc3O)=NO2)c(OC)cc1Cl (configuration not stated),-5.06,
CC(=O)c1ccc(S(=O)(=O)N2CCN(C(=O)/C=C/c3ccc4ccccc4n3)CC2)cc1,,11.7 µM (active)
CCOC(=O)N1CCN(C(=O)CSc2nc(=O)n3cccc(C)c3n2)CC1,-0.362,
O=C(/C=C/c1ccco1)NC(=S)Nc1ccccc1Br,16.6,
O=C(O)c1ccc(Cn2c(=S)[nH]c3cc(Cl)ccc3c2=O)cc1,12.3,
COc1cccc(C(=O)NCCS(=O)(=O)NCC2CCCO2)c1 (configuration not stated),3.22,
CC(C)[C@H](NC(=O)N1CCn2c1nc1ccccc12)C(=O)NC1CC1,-2.75,
O=C(O)c1ccccc1C(=O)Nc1nc(-c2ccccc2)cs1,1.55,
CC(C)c1ccc(N(C(=O)c2ccco2)C(C(=O)NC2CCCC2)c2cccnc2)cc1 (configuration not stated),,9.28 µM (active)
CC(C)CC(=O)Nc1nnc(S(=O)(=O)N(C)c2ccc(Cl)cc2)s1,6.02,
Cc1ccc(C)c(C(=O)N2CCC(n3nccc3NC(=O)C3CC3)CC2)c1,4.41,
CC1C(=O)Nc2ccccc2N1C(=O)c1c(F)cccc1F (configuration not stated),-12,
NS(=O)(=O)c1ccc(N=Nc2c(O)[nH]c3ccc(Br)cc23)cc1,-18.2,
